Most compounds without a hit are left out; they make up all but 11% or so of the library.
Lmaj promast – Leishmania major promastigote growth inhibition, primary screen. inhibition, % at 10 µM. actives 9% (n = 200,000). Leishmania major promastigotes, resazurin fluorescence viability; in the data active = inhibition above about 50%;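 note: promastigotes grown with compound for 44 hours at 28 °C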
WT yeast gro inh – growth inhibition of WT strain, primary screen, mitochondrial fusion inhibitor project, WT and mutant strains, chemical genetic; mitochondrial fusion phenotypic screen; inhibition, % at 10 µM; actives 2.1% (n = 190,000); in the data active = inhibition above about 58%; tested in S. cerevisiae
Insulin prom up – insulin promoter activators in MIN6 cells, imaging, high-content screening, mouse beta cells. MIN6 insulin promoter-GFP reporter; hits give high values. z-score at 5 µM. actives 0.3% (n = 190,000);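 active = z-score above 3 at 5 µM with at least 500 cells counted in the well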
Autophagy HCS – autophagy modulators in MEF cells, primary screen, imaging, high-content, MEF GFP-LC3; calls only at 10 µM (by protocol); actives 0.98% (n = 190,000); AID 463193, 2010; MEF GFP-LC3 puncta imaging; test concentration mostly 10 µM;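 active = percentage of spot-positive cells more than 3 SD above its plate mean, without a fluorescence outlier flag or 80% toxicity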;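 note: spot-positive cell cutoff set from DMSO-treated cells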
Insulin prom inh – inhibitors of insulin promoter-driven GFP, primary screen, imaging, TRM-6 cells (human fetal islet line), eGFP reporter, cell count; reporter expression induced with tamoxifen; inhibition, % at 2 µM; actives 0.9% (n = 130,000); AID 1273, 2008;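 active = inhibition above the mean plus 3 SD, with well images judged a real hit on visual review, cut at about 60% in these data, passing the limit was not always enough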
* hit, by the source's call; i = inactive; ? = inconclusive; . = no result given; + = active, no number.

SMILES	Lmaj promast	WT yeast gro inh	Insulin prom up	Autophagy HCS	Insulin prom inh
Cc1cccc(C)c1C(OCCN(C)C)C1CCCCC1 (configuration not stated)	46.8	19.5	-1.53	i	3.7
CCCCCC(=O)Nc1cccc(C2=NOC3(C2)C[C@@H](C(N)=O)N(C(=O)CC(c2ccccc2)c2ccccc2)C3)c1 (some centres not stated)	.	.	-0.9	.	.
CCn1c(=O)cc(SCC(=O)NCCCN2CCN(c3ccccc3F)CC2)c2ccccc21	0.4	13.3	-2.84	+	.
Fc1cccc(CCN2C(=S)NC[C@@H]2CC2CCCCC2)c1	.	.	-0.37	.	.
N/C(Cn1cncn1)=N\OC(=O)c1ccc(Cl)cc1Cl	-7.1	-14.0	0.04	i	.
Cc1ccccc1N1CCN(C(=O)c2ccc(Oc3ccc(C(F)(F)F)cn3)cc2)CC1	-2.1	74.7*	0.51	i	14.3
Cc1ccccc1CSCC(=O)NCc1ccco1	-11.3	-9.8	0.09	i	.
COc1ccc(N(C)S(=O)(=O)c2cccc(C(=O)Nc3cc(OC)ccc3OC)c2)cc1	81.7*	13.1	-1	i	30.0
CCCCCCCCCC(=O)N/N=C(\C)c1cccnc1	0.6	40.8	.	i	52.4
O=P(COc1ccccc1)(c1ccccc1)c1ccccc1	-3.2	-20.3	-0.32	i	-19.4
Fc1ccc2[nH]c3c(c2c1)CN(C(=S)NCc1ccccc1)CC3	.	.	-0.29	.	.
CCc1ccc(Nc2nc(N)nc(CSc3nc4ccccc4s3)n2)cc1	3.1	72.2*	-1.03	i	.
CCC(CC)C(=O)Nc1cccc(C(=O)Nc2ccc(S(=O)(=O)Nc3ccc(C)cc3)cc2)c1	67.2*	33.8	-0.27	i	10.0
CCCCn1cnc2c([nH]c3ccccc32)c1=O	0.3	-6.2	-0.69	i	81.6*
COc1ccc(C(=O)O)cc1Nc1cc(C)nc2ncnn12	-7.5	12.2	-0.59	.	.
O=[N+]([O-])c1cc(Br)c(O)c(C=Nc2ccc(N3CCOCC3)cc2)c1	3.1	-27.3	0.99	i	.
COc1ccc(Cl)c(Cn2c(NCC(C)O)nc3c2c(=O)n(C)c(=O)n3C)c1 (configuration not stated)	2.3	-17.4	0.99	i	-17.6
c1ccc2c(c1)[nH]c1c(NCC3CCCO3)ncnc12 (configuration not stated)	86.4*	-4.9	-3.45	i	?
CC1CCc2sc(C(=O)N=Nc3c(O)[nH]c4ccccc34)cc2C1 (configuration not stated)	-3.0	32.2	-0.27	i	-7.9
CCOC(=O)C1=C(c2ccccc2)N=c2s/c(=C\c3cccc(O)c3)c(=O)n2C1c1cccs1 (configuration not stated)	89.1*	12.8	.	i	.
COC(=O)c1ccc(CN2CCN(C3CCCC3)C(CCO)C2)cc1 (configuration not stated)	55.7*	-5.9	-0.5	i	.
O=C(c1cccc(Br)c1)c1conc1C(=O)c1ccco1	-2.7	67.2*	0.69	i	33.3
Oc1cccc2ccc(Nc3ccccn3)nc12	100.5*	-12.7	-5.7	?	.
OC(COc1ccc2c(c1)OCO2)CN1CCN(c2ccc(F)cc2)CC1 (configuration not stated)	53.0*	4.1	-0.59	i	.
Cc1ccc(-c2c[n+](CC(=O)c3ccc(Br)cc3)c3n2CCCCC3)cc1	100.5*	10.7	?	i	-6.7
SMILES	Lmaj promast	WT yeast gro inh	Insulin prom up	Autophagy HCS	Insulin prom inh
COCCNC(=O)C(=O)N/N=C(\C)CC(=O)Nc1cccnc1	0.0	-4.7	0.06	i	.
O=C(CNc1ccccc1)N/N=C/c1ccc([N+](=O)[O-])o1	100.0*	-1.3	.	i	-21.4
CS(=O)(=O)c1nc(-c2cccs2)cc(C(F)(F)F)n1	36.6	28.4	0.54	+	6.9
Cc1cc(Cn2ccnc2)c(C)cc1Cn1ccnc1	98.2*	-5.0	-0.16	i	-60.7
O=C(N/N=C/c1ccc([N+](=O)[O-])o1)c1ccc(O)cc1	99.6*	5.1	.	i	-9.5
O=C(Cc1ccccc1)Nc1ccc(C(=O)O)cc1	-7.0	-3.3	.	i	-53.3
COc1ccc(N2CCN(C(CNS(=O)(=O)c3cc(F)ccc3F)c3cccnc3)CC2)cc1 (configuration not stated)	99.4*	-2.8	-0.7	i	6.5
Cc1ccc(/C=N\NC(=O)c2cc([N+](=O)[O-])cc([N+](=O)[O-])c2)o1	57.6*	-6.9	.	i	.
COc1ccc(C2=Nc3cccc4cccc(c34)N2)cc1	9.6	65.7*	0.25	i	-13.3
Cc1cc(Cl)c(OCCCN2CCCCC2)c(Br)c1	97.4*	7.7	-0.74	i	-146.2
CC(NC(=O)Cn1c(=O)oc2cc(S(=O)(=O)N3CCCC3)ccc21)c1ccccc1 (configuration not stated)	99.6*	-18.2	0.27	i	.
CCOC(=O)C(=O)N(CC)C1CCS(=O)(=O)C1 (configuration not stated)	.	.	0.14	.	.
CCOC(=O)C(NC(=O)c1ccccc1Cl)(Nc1ccc(C)c(C)c1)C(F)(F)F (configuration not stated)	-2.5	27.5	-0.23	i	-177.1
CC(=O)Nc1nc(-c2cccs2)cs1	0.2	12.4	0.69	i	30.0
O=C(CSc1nnnn1-c1ccc(F)cc1)NC1CCCCC1	2.7	14.2	0.91	i	-36.0
CCn1c(=O)c(=O)[nH]c2cc(C(=O)NCC3CCCCC3)ccc21	68.5*	6.9	0.16	i	27.0
Cc1ccc(S(=O)(=O)Nn2c(C)ccc2C)cc1	-1.9	-9.0	-0.05	i	0.0
Cc1nn(-c2ccc([N+](=O)[O-])cc2)c2c1C(c1cccc(Br)c1)N1C(=N2)C(=O)Nc2ccccc21 (configuration not stated)	77.3*	9.4	-0.41	+	36.7
COC(=O)c1c(O)cc(=O)n2c1CCCCC2	-3.6	-7.4	1.89	i	.
Cc1cc(=O)[nH]c(SCC(=O)Nc2ccccc2[N+](=O)[O-])n1	.	.	0.18	.	.
C/C(=C\C=C(C#N)C#N)c1cc(C#N)c(N)o1	5.3	36.2	0.34	i	.
OCCN1CCN(CC(O)COCc2ccc3c(c2)OCO3)CC1 (configuration not stated)	-4.3	-5.6	.	i	5.6
CCC1=NN=C(c2ccc(F)cc2)C(c2c[nH]c3ccccc23)N1O (configuration not stated)	3.7	16.1	-0.26	i	37.5
CCOC(=O)c1cnc2c(OC)cccc2c1NCc1cccnc1	19.0	15.8	-1.99	i	.
COC(=O)c1ccc(NC(=O)CN(Cc2ccc(Cl)cc2)S(C)(=O)=O)cc1	100.2*	6.4	.	i	28.6

Assay outcomes as filed in PubChem.
